Laboratory results published in PubChem BioAssay (NCATS).
Several values for one entry are separate records, joined by “and”; a condition that tells them apart may be missing. Identical values can stand only once. Inconclusive results are not listed. More than one record can exist for a structure, and the calls need not agree. Activity calls are given as the source filed them. Unless noted, the call rests on the fitted dose curve; in most records, active means well fitted curve in the direction sought with a large enough effect; inconclusive means small, poorly fitted or top-dose-only effect, or another doubt; inactive means no such curve, though single readings can be large; an effect the other way counts as inactive or inconclusive.

Key:
[1] = target: Alpha-galactosidase (Coffea arabica) (UniProt Q42656); test: Counterscreen for Glucocerebrosidase Inhibitors: qHTS Assay for Coffee Bean alpha-Galactosidase at pH 4.5 (AID 957); further: series mostly up to about 77 µM
Sequence of Alpha-galactosidase (Coffea arabica) (Q42656 whole entry, looked up): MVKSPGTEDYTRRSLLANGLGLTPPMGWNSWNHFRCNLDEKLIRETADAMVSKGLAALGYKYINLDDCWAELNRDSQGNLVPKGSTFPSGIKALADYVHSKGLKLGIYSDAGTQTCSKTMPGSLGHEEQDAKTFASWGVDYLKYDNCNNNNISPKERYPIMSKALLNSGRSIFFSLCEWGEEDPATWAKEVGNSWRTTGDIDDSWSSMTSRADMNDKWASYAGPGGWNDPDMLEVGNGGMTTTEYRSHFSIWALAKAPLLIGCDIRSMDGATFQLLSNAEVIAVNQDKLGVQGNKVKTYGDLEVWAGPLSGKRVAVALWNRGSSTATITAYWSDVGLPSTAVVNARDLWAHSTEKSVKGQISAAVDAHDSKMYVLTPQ
In short: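 Quantitative HTS of compounds (0.7 nM to 77 uM) against coffee bean alpha-galactosidase at pH 4.5, measuring 4-methylumbelliferone fluorescence released from 80 uM substrate.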

[2] = target: Alpha-galactosidase (Coffea arabica) (UniProt Q42656); test: Counterscreen for Glucocerebrosidase Inhibitors: qHTS Assay for Coffee Bean alpha-Galactosidase at pH 5.9 (AID 998)
In short: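 In 50 mM citric acid pH 5.9 with 0.005% Tween-20, coffee bean enzyme hydrolyses 80 uM 4-MU alpha-D-galactopyranoside over 20 min at RT. Activity is normalized to controls; AC50 comes from Hill-modelled concentration-response data.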

[3] = target: M-phase phosphoprotein 8 (Homo sapiens) (UniProt Q99549); test: qHTS Validation Assay for Inhibitors for MPP8 Chromodomain Interactions with Methylated Histone Tails (AID 488949); further: nearly all actives have a fitted effect of over 55% in size; further: potency means the concentration at half of the fitted maximal effect
Sequence of M-phase phosphoprotein 8 (Homo sapiens) (Q99549 whole entry, looked up): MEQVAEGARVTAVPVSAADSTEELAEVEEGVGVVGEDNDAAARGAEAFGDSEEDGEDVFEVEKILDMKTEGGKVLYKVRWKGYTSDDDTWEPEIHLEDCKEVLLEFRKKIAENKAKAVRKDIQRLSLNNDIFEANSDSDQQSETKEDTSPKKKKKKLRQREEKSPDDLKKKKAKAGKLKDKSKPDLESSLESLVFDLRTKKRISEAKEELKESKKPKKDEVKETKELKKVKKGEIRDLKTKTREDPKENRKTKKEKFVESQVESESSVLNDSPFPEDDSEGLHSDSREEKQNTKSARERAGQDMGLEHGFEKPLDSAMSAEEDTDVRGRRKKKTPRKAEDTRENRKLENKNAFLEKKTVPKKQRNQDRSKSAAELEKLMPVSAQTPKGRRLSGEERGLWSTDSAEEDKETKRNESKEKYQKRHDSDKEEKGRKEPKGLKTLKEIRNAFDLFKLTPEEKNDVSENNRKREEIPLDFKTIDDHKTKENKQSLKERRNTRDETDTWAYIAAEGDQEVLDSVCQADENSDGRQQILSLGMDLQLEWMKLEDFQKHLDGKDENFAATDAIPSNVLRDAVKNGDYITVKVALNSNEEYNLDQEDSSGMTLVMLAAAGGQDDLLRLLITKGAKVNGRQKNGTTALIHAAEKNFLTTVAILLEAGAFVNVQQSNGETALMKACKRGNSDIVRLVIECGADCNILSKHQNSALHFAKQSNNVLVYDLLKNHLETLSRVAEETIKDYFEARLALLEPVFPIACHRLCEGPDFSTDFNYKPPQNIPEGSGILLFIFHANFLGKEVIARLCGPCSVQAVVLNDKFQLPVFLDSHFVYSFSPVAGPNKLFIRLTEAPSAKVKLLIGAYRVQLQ
In short: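 AlphaScreen read-out: streptavidin donor and nickel chelate acceptor beads (final 10 ug/mL), 30 min in the dark at RT. Complex of 50 nM MPP8 and 50 nM b-H3(1-18)K9me3 peptide had been exposed to compounds for 30 min beforehand.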

[4] = Inducers of the Endoplasmic Reticulum Stress Response (ERSR) in human glioma: Validation (AID 504836)
In short: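 Stably transfected U87-MG human glioma cells carrying a GRP78-based luminescent sensor were seeded at 1000 cells/well, pin-dosed with compounds and incubated 16 h. Luciferase reagent was then added, and end-point luminescence was read after 10 min at room temperature.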

[5] = qHTS for Inhibitors of the Functional Ribonucleoprotein Complex (vRNP) of Lassa (LASV) Arenavirus: LASV Primary Screen - GLuc reporter signal (AID 1347082; calls by dose curve; tested in HEK293 reporter line; further: series mostly up to about 57 µM; nearly all actives have a fitted effect of over 60% in size)
[6] = qHTS for Inhibitors of the Functional Ribonucleoprotein Complex (vRNP) of Lassa (LASV) Arenavirus: Viability assay - alamar blue signal for LASV Primary Screen (AID 1347083; calls by dose curve; tested in HEK293 reporter line; further: series mostly up to about 57 µM; nearly all actives have a fitted effect of over 80% in size)
[7] = qHTS for Inhibitors of the Functional Ribonucleoprotein Complex (vRNP) of Lymphocytic Choriomeningitis Arenaviruses (LCMV): Viability assay - alamar blue signal for LCMV Primary Screen (AID 1347085; calls by dose curve; tested in HEK293 reporter line; further: series mostly up to about 57 µM; nearly all actives have a fitted effect of over 80% in size)
[8] = target: Nucleoprotein (Lymphocytic choriomeningitis virus (strain Armstrong)) (UniProt P09992); test: qHTS for Inhibitors of the Functional Ribonucleoprotein Complex (vRNP) of Lymphocytic Choriomeningitis Arenaviruses (LCMV): LCMV Primary Screen - GLuc reporter signal (AID 1347086; calls by dose curve; further: series mostly up to about 57 µM; nearly all actives have a fitted effect of over 70% in size)
Sequence of Nucleoprotein (Lymphocytic choriomeningitis virus (strain Armstrong)) (P09992 whole entry, looked up): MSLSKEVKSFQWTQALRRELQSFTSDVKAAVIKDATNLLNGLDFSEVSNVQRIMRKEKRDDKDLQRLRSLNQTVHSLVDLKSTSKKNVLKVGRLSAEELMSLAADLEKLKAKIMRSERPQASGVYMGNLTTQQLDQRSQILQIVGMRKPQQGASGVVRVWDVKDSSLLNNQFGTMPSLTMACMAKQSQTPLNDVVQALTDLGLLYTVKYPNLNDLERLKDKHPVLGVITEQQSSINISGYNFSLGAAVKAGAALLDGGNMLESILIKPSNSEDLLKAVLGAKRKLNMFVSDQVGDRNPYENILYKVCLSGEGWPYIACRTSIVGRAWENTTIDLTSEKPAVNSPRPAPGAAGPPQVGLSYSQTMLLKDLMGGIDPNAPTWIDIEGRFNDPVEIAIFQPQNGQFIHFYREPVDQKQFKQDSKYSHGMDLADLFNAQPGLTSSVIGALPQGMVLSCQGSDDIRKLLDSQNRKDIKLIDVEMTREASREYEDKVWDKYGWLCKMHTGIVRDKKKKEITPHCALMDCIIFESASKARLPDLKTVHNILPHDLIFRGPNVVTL

[9] = Validation screen for inhibitors of Lassa infection (AID 463096; calls by dose curve)
[10] = KB-8-5-11 P-gp reporter qHTS against the NCATS DSHEA and TCM libraries (AID 1919977)
In short: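 CellTiter-Glo luminescence after ~72 h exposure at 37C gave viability of KB-8-5-11 cells, the P-gp-overexpressing subline. Substances were titrated; colchicine was omitted from assay medium.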

[11] = target: Cytochrome P450 3A4 (Homo sapiens) (UniProt P08684); test: qHTS Assay for Inhibitors and Substrates of Cytochrome P450 3A4 (AID 884); further: series mostly up to about 57 µM; nearly all actives have a fitted effect of over 50% in size
Sequence of Cytochrome P450 3A4 (Homo sapiens) (P08684 whole entry, looked up): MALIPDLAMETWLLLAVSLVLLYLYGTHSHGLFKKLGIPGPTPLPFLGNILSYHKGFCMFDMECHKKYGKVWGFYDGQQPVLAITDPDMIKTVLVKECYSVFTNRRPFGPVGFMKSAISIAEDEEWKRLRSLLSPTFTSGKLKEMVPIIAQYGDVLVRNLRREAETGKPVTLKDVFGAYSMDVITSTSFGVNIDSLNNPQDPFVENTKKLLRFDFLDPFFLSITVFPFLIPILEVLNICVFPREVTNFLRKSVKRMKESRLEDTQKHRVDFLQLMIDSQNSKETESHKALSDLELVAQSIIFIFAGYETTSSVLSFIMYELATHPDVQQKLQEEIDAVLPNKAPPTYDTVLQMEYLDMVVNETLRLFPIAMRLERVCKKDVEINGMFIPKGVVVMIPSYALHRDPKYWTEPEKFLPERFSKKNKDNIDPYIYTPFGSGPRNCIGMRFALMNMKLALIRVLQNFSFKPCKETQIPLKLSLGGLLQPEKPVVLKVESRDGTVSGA
In short: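 Luminescent readout of luciferin produced by CYP3A4 (20 nM) dealkylation of Luciferin-PPXE, 25 uM (its KM). NADPH-driven reaction ran 60 min at RT after 10 min compound preincubation; data scaled to 57 uM ketoconazole as 100% inhibition.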

[12] = MultiTox-Fluor Cytotoxicity Assay - LYMP1-003 - Dead Cells (AID 961); further: nearly all actives have a fitted effect of over 70% in size
In short: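 Dead-cell protease release, detected as bis-AAF-R110 fluorescence at 485/520 nm, was measured in LYMP1-003 cells after 16 h compound treatment at 37 C. AC50 values came from Hill-modeled qHTS curves normalized to DMSO (0%) and 15 uM tetraoctylammonium bromide (100%).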

[13] = Cell Viability - LYMP1-003 - Assay at 40 hr (AID 964); further: series mostly up to about 92 µM; nearly all actives have a fitted effect of over 60% in size
In short: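 Acute toxicity is scored as a concentration-dependent loss of intracellular ATP in LYMP1-003 cells (2500/well, complete medium) after 40 hr at 37 C, measured by CellTiter-Glo luminescence; AC50 values derive from standard Hill modelling.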

[14] = Cell Viability - LYMP2-010 (AID 981);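 further: cells exposed to compound for 24 hours at 37 °C; nearly all actives have a fitted effect of over 55% in size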
In short: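 This 24 hr viability screen uses LYMP2-010 lymphoblastoid cells, quantifies ATP via luciferase luminescence, and derives AC50 from Hill fits of qHTS concentration-response data.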

[15] = target: Peroxisome proliferator-activated receptor delta (Homo sapiens) (UniProt Q03181); test: qHTS assay for small molecule agonists of peroxisome proliferator-activated receptor delta signaling (AID 588534; calls by dose curve)
Sequence of Peroxisome proliferator-activated receptor delta (Homo sapiens) (Q03181 whole entry, looked up): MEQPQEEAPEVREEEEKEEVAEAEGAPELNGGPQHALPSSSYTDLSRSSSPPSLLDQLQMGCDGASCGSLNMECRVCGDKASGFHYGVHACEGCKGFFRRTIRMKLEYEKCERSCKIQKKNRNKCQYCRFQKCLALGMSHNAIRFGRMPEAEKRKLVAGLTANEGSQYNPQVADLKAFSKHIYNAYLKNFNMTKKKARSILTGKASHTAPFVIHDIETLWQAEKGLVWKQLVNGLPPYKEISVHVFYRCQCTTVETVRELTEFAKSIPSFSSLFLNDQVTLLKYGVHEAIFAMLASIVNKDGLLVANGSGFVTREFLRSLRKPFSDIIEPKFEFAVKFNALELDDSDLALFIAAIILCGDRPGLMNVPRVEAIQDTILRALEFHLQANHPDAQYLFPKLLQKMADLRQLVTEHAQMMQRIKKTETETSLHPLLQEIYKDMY
In short: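 EC50 and efficacy values derive from Hill fits of a concentration series in a beta-lactamase reporter cell assay. Exposure is 18 hrs at 37 C, with CCF4 fluorescence as the readout.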

[16] = qHTS assay for small molecule agonists of the antioxidant response element (ARE) signaling pathway (AID 651741; active means well fitted activation curve with a large enough effect in the signal ratio; the % refers to the signal ratio; further: potency means the concentration at half of the fitted maximal effect)
In short: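 Beta-lactamase reporter expression driven by the antioxidant response element in HepG2 cells was detected by fluorescence with LiveBLAzer B/G FRET substrate (2 h, room temperature) following 16 h compound treatment at 37 C.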

[17] = target: Nuclear receptor ROR-gamma (Homo sapiens) (UniProt P51449); test: qHTS assay for small molecule antagonists of the retinoid-related orphan receptor gamma (ROR-gamma) signaling pathway (AID 651802);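 further: CHO cells with doxycycline-induced ROR-gamma expression; luciferase reporter luminescence driven by ROR response element; series mostly up to about 92 µM; nearly all actives have a fitted effect of over 60% in size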
Sequence of Nuclear receptor ROR-gamma (Homo sapiens) (P51449 whole entry, looked up): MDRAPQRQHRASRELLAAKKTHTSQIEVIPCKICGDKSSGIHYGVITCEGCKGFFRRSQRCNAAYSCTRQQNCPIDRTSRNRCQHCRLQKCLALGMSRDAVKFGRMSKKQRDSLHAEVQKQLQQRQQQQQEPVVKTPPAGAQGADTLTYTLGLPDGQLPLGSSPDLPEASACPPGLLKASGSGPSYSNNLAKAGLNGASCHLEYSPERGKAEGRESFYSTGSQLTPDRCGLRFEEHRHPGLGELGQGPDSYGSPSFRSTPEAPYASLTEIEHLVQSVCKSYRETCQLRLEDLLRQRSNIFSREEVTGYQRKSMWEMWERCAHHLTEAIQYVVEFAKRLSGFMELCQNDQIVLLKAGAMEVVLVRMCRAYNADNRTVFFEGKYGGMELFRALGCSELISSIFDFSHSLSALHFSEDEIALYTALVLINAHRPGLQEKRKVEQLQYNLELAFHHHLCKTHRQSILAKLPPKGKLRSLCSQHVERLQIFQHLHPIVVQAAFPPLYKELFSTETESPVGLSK
In short: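 Doxycycline-induced reporter activity in engineered CHO cells (TET-inducible ROR, RORE-LUC) was measured by luminescence after 16hr compound exposure at 37C.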

[18] = target: Nuclear receptor subfamily 1 group I member 3 (Homo sapiens) (UniProt Q14994); test: Primary qHTS for antagonist of constitutive androstane receptor (CAR) against the NCATS DSHEA and TCM libraries (AID 1794836); further: series mostly up to about 40 µM
Sequence of Nuclear receptor subfamily 1 group I member 3 (Homo sapiens) (Q14994 whole entry, looked up): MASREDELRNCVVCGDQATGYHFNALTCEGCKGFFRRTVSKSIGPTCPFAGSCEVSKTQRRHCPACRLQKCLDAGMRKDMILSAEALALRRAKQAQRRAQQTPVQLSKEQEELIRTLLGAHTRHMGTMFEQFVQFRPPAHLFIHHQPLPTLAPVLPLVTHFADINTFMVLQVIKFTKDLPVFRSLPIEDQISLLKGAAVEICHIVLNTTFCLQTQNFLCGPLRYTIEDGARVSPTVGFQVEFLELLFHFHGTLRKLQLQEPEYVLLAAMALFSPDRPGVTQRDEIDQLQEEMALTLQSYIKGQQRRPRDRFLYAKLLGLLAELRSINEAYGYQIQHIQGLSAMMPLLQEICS
In short: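 HepG2 cells stably carrying hCAR and a CYP2B6 luciferase reporter (2,500 cells/well) attached for 5 h, then received compounds with 48 uM CITCO for 24 h at 37C. ONE-Glo luminescence read antagonism; CellTiter-Fluor (405/540 nm) gave viability.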

[19] = target: Cytochrome P450 3A4 (Homo sapiens) (UniProt P08684); test: qHTS Assay for Activators of Cytochrome P450 3A4 (AID 885); further: nearly all actives have a fitted effect of over 65% in size
In short: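 Luminescent readout of luciferin formed from 25 uM Luciferin-PPXE (KM level) by 20 nM CYP3A4 in 200 mM KPO4, with 60 min NADPH-driven reaction at room temperature after 10 min compound exposure. Ketoconazole (57 uM) defined 100% inhibition.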

Measured: Potency

O=c1oc(Cl)c(Cl)c2ccccc12
inactive: [1] | [2] | [4] | [5] | [6] | [7] | [8]
25.1 µM (active) and inactive: [3]

CC(N)=NCCCC[C@@H](N)C(=O)O
inactive: [9] | [5] | [6] | [7] | [8]

O=C(/C=C/c1ccc(O)c(O)c1)O[C@@H]1C[C@](O)(C(=O)O)C[C@@H](O)[C@H]1O
inactive: [5] | [6] | [7] | [8] | [10]

O=C(/C=C/c1ccc(O)cc1)c1ccc(O)cc1O
inactive: [9] | [5] | [6] | [7] | [8]

CC(=O)/C=C/c1ccccc1
not listed: [1] | [2] | [3] | [4] | [9] | [10] | [18] | [19]
inactive: all other assays above

C=C/C(C)=C/C/C=C(\C)CCC=C(C)C
inactive: [5] | [6] | [7] | [8] | [18] | [10]

CC1=CCC(=C(C)C)CC1
inactive: [5] | [6] | [7] | [8] | [10]

C=C/C(C)=C/[C@@]1(C)SC(=O)C(C)=C1O
inactive: [9] | [5] | [6] | [7] | [8]

C=C(C)[C@H]1CC=C(CO)CC1
inactive: [5] | [6] | [7] | [8] | [10]

O=C(O)/C=C/c1ccc(O)c(O)c1
inactive: [1] | [2] | [9] | [4] | [5] | [6] | [7] | [8] | [18] | [10]

Nc1nc2ccc(Cl)cc2c2nc(-c3ccco3)nn12
50.1 µM (active) and inactive: [3]
inactive: [19] | [2] | [9] | [4] | [5] | [6] | [7] | [8]

C=C1C[C@@]23CC[C@H]4[C@@](C)(CCC[C@@]4(C)C(=O)OC4OC(CO)C(O)C(O)C4O)[C@@H]2CC[C@]1(OC1OC(CO)C(O)C(O)C1OC1OC(CO)C(O)C(O)C1O)C3 (stereo partly specified)
inactive: [4] | [5] | [6] | [7] | [8] | [10]

c1ccc2c(c1)-c1cccc3cccc-2c13
inactive: [11] | [12] | [13] | [14] | [15] | [17] | [5] | [6] | [7] | [8]
inactive and 30.6 µM (active): [16]
